Results filed as inconclusive are left out. Active and inactive are the calls of the source. How the source made its calls: active means hit-call score of the fitted dose curve at least 0.9, where 1 is the maximum; inconclusive means response in the unintended direction; inactive means score below 0.9.

Sequence of Muscarinic acetylcholine receptor M1 (Homo sapiens) (P11229 whole entry, looked up): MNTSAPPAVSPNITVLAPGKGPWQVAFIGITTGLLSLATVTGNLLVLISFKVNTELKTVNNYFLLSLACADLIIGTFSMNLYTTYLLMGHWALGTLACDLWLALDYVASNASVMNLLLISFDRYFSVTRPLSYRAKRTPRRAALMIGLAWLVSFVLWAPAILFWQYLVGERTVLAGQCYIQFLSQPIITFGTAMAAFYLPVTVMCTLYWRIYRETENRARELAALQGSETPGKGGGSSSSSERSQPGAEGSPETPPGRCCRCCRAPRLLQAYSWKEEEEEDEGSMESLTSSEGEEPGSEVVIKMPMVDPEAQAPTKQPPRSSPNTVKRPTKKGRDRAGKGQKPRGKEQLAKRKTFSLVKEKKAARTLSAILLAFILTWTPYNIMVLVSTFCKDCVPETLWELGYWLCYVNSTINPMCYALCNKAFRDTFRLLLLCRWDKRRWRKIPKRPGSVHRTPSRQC
Sequence of Muscarinic acetylcholine receptor M5 (Homo sapiens) (P08912 whole entry, looked up): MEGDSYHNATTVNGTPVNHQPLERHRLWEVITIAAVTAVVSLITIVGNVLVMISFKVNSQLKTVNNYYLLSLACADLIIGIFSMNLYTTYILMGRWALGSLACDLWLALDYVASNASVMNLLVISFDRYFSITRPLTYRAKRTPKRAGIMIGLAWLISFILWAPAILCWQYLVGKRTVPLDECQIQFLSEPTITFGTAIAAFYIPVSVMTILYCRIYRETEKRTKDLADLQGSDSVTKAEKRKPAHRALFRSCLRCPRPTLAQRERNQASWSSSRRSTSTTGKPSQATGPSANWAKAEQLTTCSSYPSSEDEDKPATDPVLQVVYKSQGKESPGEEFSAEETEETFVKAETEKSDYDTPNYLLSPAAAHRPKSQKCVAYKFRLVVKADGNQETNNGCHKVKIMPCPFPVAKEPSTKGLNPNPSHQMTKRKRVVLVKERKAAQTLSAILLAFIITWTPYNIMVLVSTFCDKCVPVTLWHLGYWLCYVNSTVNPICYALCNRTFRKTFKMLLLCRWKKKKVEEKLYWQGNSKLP
Sequence of Muscarinic acetylcholine receptor M2 (Homo sapiens) (P08172 whole entry, looked up): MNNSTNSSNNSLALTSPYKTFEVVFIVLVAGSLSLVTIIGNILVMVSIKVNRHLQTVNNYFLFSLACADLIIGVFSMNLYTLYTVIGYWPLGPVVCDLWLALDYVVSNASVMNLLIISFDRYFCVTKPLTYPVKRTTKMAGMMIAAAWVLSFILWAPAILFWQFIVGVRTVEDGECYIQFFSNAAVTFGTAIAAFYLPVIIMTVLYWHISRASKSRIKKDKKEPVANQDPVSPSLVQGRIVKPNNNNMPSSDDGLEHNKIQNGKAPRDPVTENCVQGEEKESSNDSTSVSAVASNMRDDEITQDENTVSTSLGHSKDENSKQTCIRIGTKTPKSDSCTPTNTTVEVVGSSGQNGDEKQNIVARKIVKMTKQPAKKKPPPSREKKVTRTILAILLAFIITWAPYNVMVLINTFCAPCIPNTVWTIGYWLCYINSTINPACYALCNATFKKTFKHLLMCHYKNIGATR

The target of one assay is Muscarinic acetylcholine receptor M1 (Homo sapiens) (UniProt P11229). The assay is described as follows: NVS_GPCR_hM1: NovaScreen (NVS) G Protein-Coupled Receptor Assay for human Muscarinic, M1 Receptor (AID 2283270). Summed up:
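Cell-free radioligand displacement using membrane protein extracted from CHO cells, read by filter-based scintillation counting 1 h after dosing. Loss of bound signal fitted versus DMSO; primary screen single concentration 25 uM in duplicate, actives followed by concentration series.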
For the compound `CCCCCCCCCCCCc1ccccc1S(=O)(=O)O`, the AC50 was 18.4 µM (active).
Take `Cc1oc(-c2ccccc2)nc1CCOc1ccc(C[C@H](Nc2ccccc2C(=O)c2ccccc2)C(=O)O)cc1`: the result was inactive.
Take `CCCOc1sc(C(=O)N2CCC(c3cc(CN)ccc3F)CC2)c(C)c1Br`: the AC50 was 8.67 µM (active).
For the compound `CCCCCCCC(=O)O`, the call was inactive.
With `CCN(CC)CCNc1ccc(CNC=O)c2sc3ccc(OC)cc3c(=O)c12`, the AC50 is 4.7 µM (active).

The next assay deals with Muscarinic acetylcholine receptor M3 (Homo sapiens) (UniProt P20309). The experiment in a line: NVS_GPCR_hM3: NovaScreen (NVS) G Protein-Coupled Receptor Assay for human Muscarinic, M3 Receptor (AID 2283272). Summed up: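 Radioligand displacement binding on human M3 receptor in CHO-derived membranes, 1 h incubation, filter-based scintillation counting. Primary screen in duplicate at 25 uM; actives followed up in concentration series; loss of signal versus DMSO.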
Sequence of Muscarinic acetylcholine receptor M3 (Homo sapiens) (P20309 whole entry, looked up): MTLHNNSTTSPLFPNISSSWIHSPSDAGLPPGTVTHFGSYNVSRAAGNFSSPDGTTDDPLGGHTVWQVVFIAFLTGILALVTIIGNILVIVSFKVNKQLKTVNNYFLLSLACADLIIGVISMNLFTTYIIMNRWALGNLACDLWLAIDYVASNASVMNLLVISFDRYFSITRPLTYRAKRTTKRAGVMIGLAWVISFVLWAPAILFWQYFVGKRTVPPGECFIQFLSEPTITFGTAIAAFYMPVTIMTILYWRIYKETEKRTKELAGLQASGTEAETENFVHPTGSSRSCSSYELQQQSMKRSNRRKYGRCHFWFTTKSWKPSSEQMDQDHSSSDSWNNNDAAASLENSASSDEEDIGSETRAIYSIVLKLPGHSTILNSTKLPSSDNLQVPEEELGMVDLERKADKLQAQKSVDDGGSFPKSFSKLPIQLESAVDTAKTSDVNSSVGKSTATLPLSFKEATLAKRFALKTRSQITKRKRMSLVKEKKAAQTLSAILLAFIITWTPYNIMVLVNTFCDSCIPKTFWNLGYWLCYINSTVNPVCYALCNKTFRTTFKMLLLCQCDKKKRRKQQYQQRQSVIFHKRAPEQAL
With `CCCCCCCCCCCCc1ccccc1S(=O)(=O)O`, the AC50 was 41 µM (active).
The same measure, in the same setting: to `CCCOc1sc(C(=O)N2CCC(c3cc(CN)ccc3F)CC2)c(C)c1Br` belongs 11.3 µM (active).
For the compound `CCCCCCCC(=O)O`, the compound was classed as inactive.
As to `NC(=O)N(O)[C@@H]1C=C[C@H](Oc2cccc(Oc3ccc(F)cc3)c2)C1`, the result was inactive.
Consider `CCN(CC)CCNc1ccc(CNC=O)c2sc3ccc(OC)cc3c(=O)c12`, for which the concentration at half-maximal activity (AC50) was 8.94 µM (active).

In the next assay the target is Muscarinic acetylcholine receptor M2 (Homo sapiens) (UniProt P08172). The assay is described as follows: NVS_GPCR_hM2: NovaScreen (NVS) G Protein-Coupled Receptor Assay for human Muscarinic, M2 Receptor (AID 2283273). Summed up:
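Cell-free radioligand binding using membranes from CHO cells expressing the receptor; filter-based scintillation counting after 1 hour of compound exposure. Loss of specific binding relative to DMSO baseline; primary screen at 25 uM in duplicate, actives then run in concentration series.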
With `CCCOc1sc(C(=O)N2CCC(c3cc(CN)ccc3F)CC2)c(C)c1Br`, the AC50 is 12.2 µM (active).
In the case of `CCCCCCCCCCCCCC[N+](C)(C)C`, the AC50 was 1.07 µM (active).
On the same count and under the same terms, to `CC(=O)NC1(c2cccc(F)c2)CCN(CC[C@@]2(c3ccc(Cl)c(Cl)c3)CN(c3ccccc3)C(=O)CO2)CC1` belongs 8.68 µM (active).
With `CCCCCCCC(=O)O`, the result was inactive.
In the case of `CCN(CC)CCNc1ccc(CNC=O)c2sc3ccc(OC)cc3c(=O)c12`, the AC50 was 11.7 µM (active).
Take `CCC(=C(c1ccc(O)cc1)c1ccc(OCCN(C)C)cc1)c1ccccc1`: the compound was called inactive.

Another assay deals with human Muscarinic, M4 Receptor, CHRM4 (gene 1132) (UniProt P08173). The assay is described as follows: NVS_GPCR_hM4: NovaScreen (NVS) G Protein-Coupled Receptor Assay for human Muscarinic, M4 Receptor (AID 2283274). Here is the method: NVS_GPCR_hM4 is a biochemical, single-readout assay that uses extracted gene-proteins from CHO in a cell-free assay. Measurements were taken 1 hour after chemical dosing in a 96-well plate.NVS_GPCR_hM4 is one of one assay component(s) measured or calculated from the NVS_GPCR_hM4 assay. It is designed to make measurements of radioligand binding, a form of binding reporter, as detected with scintillation counting signals by Filter-based radiodetection technology.Data from the assay component NVS_GPCR_hM4 was analyzed into 1 assay endpoint. This assay endpoint, NVS_GPCR_hM4, was analyzed in the positive analysis fitting direction relative to DMSO as the negative control and baseline of activity. Using a type of binding reporter, loss-of-signal activity can be used to understand changes in the binding as they relate to the gene CHRM4. Furthermore, this assay endpoint can be referred to as a primary readout, because the performed assay has only produced 1 assay endpoint. To generalize the intended target to other relatable targets, this assay endpoint is annotated to the gpcr intended target family, where the subfamily is rhodopsin-like receptor.
Sequence of human Muscarinic, M4 Receptor, CHRM4 (gene 1132) (P08173 whole entry, looked up): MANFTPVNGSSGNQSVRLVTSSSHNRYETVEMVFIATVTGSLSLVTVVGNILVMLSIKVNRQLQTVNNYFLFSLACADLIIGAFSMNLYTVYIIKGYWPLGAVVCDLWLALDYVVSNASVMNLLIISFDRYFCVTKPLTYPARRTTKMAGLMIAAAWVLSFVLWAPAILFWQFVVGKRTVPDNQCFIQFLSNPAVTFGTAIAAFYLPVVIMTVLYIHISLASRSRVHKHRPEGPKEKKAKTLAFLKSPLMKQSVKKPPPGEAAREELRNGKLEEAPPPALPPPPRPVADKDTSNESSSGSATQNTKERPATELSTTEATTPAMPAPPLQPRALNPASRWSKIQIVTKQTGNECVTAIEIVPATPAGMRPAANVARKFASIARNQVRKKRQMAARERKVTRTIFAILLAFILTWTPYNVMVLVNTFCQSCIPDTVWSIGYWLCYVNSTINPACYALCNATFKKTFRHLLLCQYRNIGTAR
Binding assays used specific radioligands (tritiated, iodinated) with non-radioactive competitive displacement ligands in agonist or antagonist protocols (as indicated) and various reference compounds and inhibitors to titrate specific binding to receptors and transporters. Most enzyme assays (CYPs, kinases, phosphatases, proteases, HDACs) used recombinant protein and specific substrates (fluorescence mostly, some colorimetric and radioactive) and inhibitors, followed by a biochemical separation of substrate and product. All assays for the biochemical HTS were initially run in duplicate at a single concentration (10 uM for CYP450 assays and 25 uM for all others). […] Each assay was run with positive and negative controls, and concurrent controls on every plate. The follow-up (secondary) screen tested active chemical-pairs in concentration series, as well as a few additional assays not tested in the primary screen, some selected negative inactives, and several cases re-run in the concentration series for confirmatory purposes.
For `CCCCCCCCCCCCc1ccccc1S(=O)(=O)O`, the AC50 was 33.5 µM (active).
Still for that read-out and setting: under `CCCOc1sc(C(=O)N2CCC(c3cc(CN)ccc3F)CC2)c(C)c1Br` stands 11.1 µM (active); under `CC(=O)NC1(c2cccc(F)c2)CCN(CC[C@@]2(c3ccc(Cl)c(Cl)c3)CN(c3ccccc3)C(=O)CO2)CC1`, 13.9 µM (active).
Still for that read-out and setting: to `CCCCCCCC(=O)O` belongs 6.66 µM (active); to `NC(=O)N(O)[C@@H]1C=C[C@H](Oc2cccc(Oc3ccc(F)cc3)c2)C1`, 25 µM (active).
Still for that read-out and setting: to `CCN(CC)CCNc1ccc(CNC=O)c2sc3ccc(OC)cc3c(=O)c12` belongs 8.13 µM (active).
For the compound `CN1CCC[C@H]1c1cccnc1`, the compound was called inactive.

The next assay concerns the target Muscarinic acetylcholine receptor M5 (Homo sapiens) (UniProt P08912). The experiment in a line: NVS_GPCR_hM5: NovaScreen (NVS) G Protein-Coupled Receptor Assay for human Muscarinic, M5 Receptor (AID 2283275). Summed up:
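Radioligand displacement on CHO-derived membrane preparations, 1 h, filter-based scintillation counting. Single-concentration duplicate screen at 25 uM; hits (e.g. 30% inhibition) retested in singleton concentration-response up to 50 uM. Loss of binding fitted versus DMSO.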
On to `CCCCCCCCCCCCc1ccccc1S(=O)(=O)O`, for which the AC50 was 17.2 µM (active).
For the compound `Cc1oc(-c2ccccc2)nc1CCOc1ccc(C[C@H](Nc2ccccc2C(=O)c2ccccc2)C(=O)O)cc1`, the call was inactive.
For the compound `CCCOc1sc(C(=O)N2CCC(c3cc(CN)ccc3F)CC2)c(C)c1Br`, the AC50 is 4.84 µM (active).
Same read-out and setting: under `CC(=O)NC1(c2cccc(F)c2)CCN(CC[C@@]2(c3ccc(Cl)c(Cl)c3)CN(c3ccccc3)C(=O)CO2)CC1` stands 10.6 µM (active).
Turning to `NC(=O)N(O)[C@@H]1C=C[C@H](Oc2cccc(Oc3ccc(F)cc3)c2)C1`, the compound was called inactive.
For `CCN(CC)CCNc1ccc(CNC=O)c2sc3ccc(OC)cc3c(=O)c12`, the AC50 was 7.21 µM (active).
The same measure, in the same setting: under `CCC(=C(c1ccc(O)cc1)c1ccc(OCCN(C)C)cc1)c1ccccc1` stands 2.52 µM (active).
Regarding `O=C(OCCOCCOC(=O)c1ccccc1)c1ccccc1`, the result was inactive.
Still for that read-out and setting: to `CN1CCC[C@H]1c1cccnc1` belongs “inactive”.

These data come from PubChem BioAssay (EPA / NIEHS).
